# Screening data deposited in PubChem by National Center for Advancing Translational Sciences (NCATS).
# The list is not random: actives were taken first. Their share in the collection is about 4.6%.
# Tau ThT inhib: qHTS for Inhibitors of Tau Fibril Formation, Thioflavin T Binding; Potency, µM (doses to about 57.4 µM), actives largely listed as inhibitors; recombinant tau K18 P301L, heparin-induced fibrillization, ThT fluorescence; Microtubule-associated protein tau (Homo sapiens), P10636; 270,000 tested, 2.1% active; also: nearly all actives have a fitted effect of over 55% in size
# Target sequence (P10636 561-689 P618L limits assumed): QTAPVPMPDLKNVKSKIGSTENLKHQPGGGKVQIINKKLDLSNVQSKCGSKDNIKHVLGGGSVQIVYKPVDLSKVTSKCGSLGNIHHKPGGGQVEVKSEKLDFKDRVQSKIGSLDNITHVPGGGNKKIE
#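 K18 P301L tau (15 uM + 0.24 uM Alexa 594-tagged), heparin 20 uM, NaOAc pH 7, 6 h 37 C; ThT 30 uM, 1 h RT, ex 450/em 510 nm.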
# Tau FP inhib: qHTS for Inhibitors of Tau Fibril Formation, Fluorescence Polarization; Microtubule-associated protein tau (Homo sapiens), P10636; K18 P301L tau heparin fibrillization, Alexa594 FP, 6 h; Potency, µM (titrated, usually from 57.7 µM), actives largely listed as inhibitors; 280,000 tested, 0.39% active; AID 1468, 2008; also: nearly all actives have a fitted effect of over 55% in size
#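 FP of Alexa 594-tau after heparin (20 uM) induction. Substrate: human K18 P301L, 15 uM unlabeled, 0.24 uM labeled. Buffer 100 mM sodium acetate pH 7. 6 hr, 37 C.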
# Tau fluor counter: Counterscreen qHTS for Inhibitors of Tau Fibril Formation, Fluorescence Polarization; tau K18 P301L (four-repeat tau fragment) Alexa594 fluorescence, heparin fibrillization; Potency, µM (titrated, usually from 57.7 µM); 280,000 tested, 0.93% active; also: nearly all actives have a fitted effect of over 55% in size
#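 Human K18 P301L tau (15 uM unlabeled plus 0.24 uM Alexa 594-labeled, final) in 100 mM sodium acetate pH 7 was mixed with compound and 20 uM heparin and incubated 6 hr at 37 C.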
# PNC inhibitor: High Content Assay for Compounds that inhibit the Assembly of the Perinucleolar Compartment; AID 2417, 2010; PC3M PTB-GFP, PNC prevalence imaging, 16 h; active compounds read low; activity change (PNC), negative = inhibition, % at 10 µM; 140,000 tested, 3.1% active;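 active = readout at or below -70, meaning at least 70% loss of cells showing the perinucleolar compartment, a nuclear body marking cancer cells; inconclusive = readout between -30 and a set limit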
#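 Read-out is percentage of cells bearing a perinucleolar compartment, from automated 20x imaging of fixed, Hoechst-stained PC3M PTB-GFP cells. Cells were seeded 4 h, then exposed 16 h to compound (23 nl of library stock) in duplicate plates.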
# TRb SRC2 PPI: qHTS for Inhibitors of the Interaction of Thyroid Hormone Receptor and Steroid Receptor Coregulator 2 | 280,000 tested, 0.065% active | Thyroid hormone receptor beta (Homo sapiens), P10828 | Potency, µM (highest dose often 106 µM), hits mostly inhibitors | TRbeta-SRC2 peptide binding, fluorescence polarization; receptor liganded with 1 µM T3 | AID 1469, 2008; also: nearly all actives have a fitted effect of over 50% in size
# Target sequence (P10828 whole entry, looked up): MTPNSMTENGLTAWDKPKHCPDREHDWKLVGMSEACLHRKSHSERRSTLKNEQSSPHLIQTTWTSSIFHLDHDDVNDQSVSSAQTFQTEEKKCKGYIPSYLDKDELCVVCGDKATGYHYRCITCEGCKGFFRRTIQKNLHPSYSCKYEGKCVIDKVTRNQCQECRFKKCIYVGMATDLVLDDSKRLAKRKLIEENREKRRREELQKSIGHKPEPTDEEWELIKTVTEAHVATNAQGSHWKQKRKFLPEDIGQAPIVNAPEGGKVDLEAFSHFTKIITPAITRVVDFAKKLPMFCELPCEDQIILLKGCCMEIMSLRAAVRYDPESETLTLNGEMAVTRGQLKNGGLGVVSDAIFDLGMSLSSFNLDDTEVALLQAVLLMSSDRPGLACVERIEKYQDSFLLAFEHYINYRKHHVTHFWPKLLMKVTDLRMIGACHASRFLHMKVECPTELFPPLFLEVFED
#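 Binding of a 20-amino-acid Texas Red SRC2 peptide (20 nM) to TRb ligand-binding domain (0.6 uM) with agonist T3 at 1 uM was followed by fluorescence polarization after a 5 hr room-temperature incubation.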
# TR SRC2 fluor cs: Total Fluorescence Counterscreen for Inhibitors of the Interaction of Thyroid Hormone Receptor and Steroid Receptor Coregulator 2; TRb/SRC2 Texas Red total fluorescence interference; Potency, µM (top dose mostly 106 µM); 280,000 tested, 0.29% active; active = well fitted curve in either direction with a large enough effect; inconclusive = small, poorly fitted or top-dose-only effect
#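 Human TRb ligand-binding domain at 0.6 uM with 20 nM Texas Red SRC2 peptide in Tris buffer containing 1 uM T3 and 5% DMSO, incubated with compound 5 h at ambient temperature. Total fluorescence (555/632 nm) calculated as parallel + 2 × perpendicular.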
# Hits are given with their value; i = inactive; ? = inconclusive; nt = no result given; [ ] = another dose, or the depositor's remark. Unless noted, calls follow the shape of the dose curve; as a rule, active = well fitted curve in the direction sought with a large enough effect; inconclusive = small, poorly fitted or top-dose-only effect, or another doubt; inactive = no such curve, though single readings can be large; an effect the other way counts as inactive or inconclusive.
SMILES,Tau ThT inhib,Tau FP inhib,Tau fluor counter,PNC inhibitor,TRb SRC2 PPI,TR SRC2 fluor cs
Cc1cc2cc(CNC(=O)c3ccc(S(=O)(=O)N(C)C)cc3)ccc2n1C,i,i,i,i,i,i
CCC(=O)Nc1nnc(C)s1,i,i,i,-106,i,i
O=C(NCc1ccco1)/C(=C\c1ccco1)NC(=O)c1ccco1,40µM,?,?,nt,i,i
CCN1CCN(C(=O)c2ccc3c(c2)N(Cc2cc(C)ccc2C)C(=O)c2ccccc2S3=O)CC1 (stereo not given),i,i,i,nt,i,i
Cc1cc(Nc2cccc(Cl)c2)nc2ccc(NC(=O)c3cccnc3)cc12,?,i,7.9µM[quencher],nt,i,i
Cc1onc(-c2c(F)cccc2Cl)c1C(=O)Nc1ccc(OC(C)C)cc1,i,i,i,nt,i,i
O=C(NC(Cc1c[nH]c2ccccc12)C(=O)Nc1ccc(F)c([N+](=O)[O-])c1)c1cccs1 (stereo not given),?,i,16µM[quencher],-119,i,i
COc1ccccc1NC(=O)C(CCS(C)(=O)=O)N1C(=O)c2ccccc2C1=O (stereo not given),i,i,i,i,i,i
CC(C)(C)C1=CC=C(C(C)(C)C)C(=O)C1=O,18µM,18µM,?,nt,i,i
O=C1CC(c2cc(Br)ccc2F)c2cc3c(cc2N1)CCC3 (stereo not given),i,i,i,-97.2,i,i
CCc1cccc(NC(=O)C2CCCN2S(=O)(=O)c2ccc3c(c2)n(C)c(=O)c(=O)n3C)c1 (stereo not given),?,i,i,nt,i,i
Cc1cccc(Oc2cc([N+](=O)[O-])cc3c2C(=O)Nc2ccccc2O3)c1,?,i,?,-83,i,i
C#CC1(NC(=O)N(C)C)CCCCC1,i,i,i,nt,i,i
COc1ccc(OCC(O)Cn2c(Nc3ccccc3)nc3c2c(=O)n(C)c(=O)n3C)cc1 (stereo not given),i,i,i,-83,i,i
CS(=O)(=O)N1CCN(C(=O)c2ccc(-c3ccccc3)cc2)CC1,i,i,i,-83.2,i,i
CCOCCCNc1nc2c(C)cccn2c(=O)c1/C=C1\SC(=S)N(CC(C)C)C1=O,i,i,i,i,i,i
N#C/C(=C\Nc1ccccc1O)c1nc2ccccc2o1,?,?,18µM[quencher],i,i,i
Cn1c(=O)[nH]c2nnc(-c3ccc(Cl)c(Cl)c3)nc2c1=O,16µM,i,i,nt,i,i
Cc1ccc(C2=NN(C(=O)C3CCCO3)C(c3ccco3)C2)cc1 (stereo not given),i,i,i,nt,i,i
CSCCC(NC(=O)c1ccccc1)C(=O)NC1CCCC1 (stereo not given),i,i,i,-84,i,i
O=C1/C(=C\c2ccc(O)cc2)SC(=S)N1/N=C/c1ccc(O)cc1,5µM,i,?,nt,i,i
CCCN(CCC)CC(O)Cn1cc(/C=C/C(=O)c2ccc(OCC)cc2)c2ccccc21 (stereo not given),8.9µM,i,?,nt,i,i
C=CCNC(=S)Nc1ccc(C)c(S(=O)(=O)N2CCCCC2)c1,i,i,i,nt,i,i
CC(=O)c1ccc(NC(=O)Nc2ccc3c(c2)N(C)C(=O)CS3)cc1,?,i,13µM[quencher],?,i,i
CC1CCc2c(nc3ncnn3c2N2CCN(c3ccccc3)CC2)C1 (stereo not given),?,i,i,i,i,i
SMILES,Tau ThT inhib,Tau FP inhib,Tau fluor counter,PNC inhibitor,TRb SRC2 PPI,TR SRC2 fluor cs
Cc1ccccc1C(=O)Nc1ccc(-c2nc3ccc(C(=O)c4ccccc4)cc3[nH]2)cc1,i,28µM,?,i,i,i
O=C(Cn1cc(/C=N/NC(=O)c2ccccc2Br)c2ccccc21)Nc1ccc(F)cc1,i,i,16µM[quencher],i,i,i
CCN1CCN(C(=O)CSc2nc(N)cc(N)n2)CC1,i,i,i,nt,i,i
Cc1ccc(-c2cnn(-c3cccc([N+](=O)[O-])c3)c2N)cc1,?,i,i,-87,i,i
COC(=O)c1c(NC(=O)/C=C/c2ccc(OC)cc2)sc2c1CCC2,i,i,i,nt,i,i
S=c1[nH]nc(-c2n[nH]c3c2CCC3)n1/N=C/C=C/c1ccco1,22µM,?,i,nt,i,i
CCc1cccc(NC2c3ccccc3C(=O)N2c2ccc(C)cn2)c1 (stereo not given),i,i,i,i,i,i
O=C1c2ccccc2C(=O)N1CCCn1nnc(-c2ccc(N3CCOCC3)cc2)n1,?,i,i,i,i,i
COc1cc(C2C(C#N)=C(N)Oc3cc(O)ccc32)cc(OC)c1OC (stereo not given),i,i,i,-91,i,i
CC(C)c1ccccc1NC(=O)COc1ccc(C(=O)NCCc2ccccc2)cc1,i,i,i,i,i,i
Cc1ccccc1Oc1ccc(NC(=O)C2CC=CCC2C(=O)O)cc1 (stereo not given),i,i,i,-83,i,i
CCN1C=C(Cc2ccccc2C)C2=C(C1)C(c1ccccc1C)C(C#N)=C(N)O2 (stereo not given),?,i,i,i,?,44.7µM[fluorescent]
CC1(C)CC(=O)C(C=Nc2ccc(N)cc2)=C(O)C1,?,i,i,nt,i,i
N=C1/C(=C/c2ccc(-c3cccc(C(=O)O)c3)o2)C(=O)N=C2SC=C(c3ccccc3)N12,4.5µM,i,i,nt,i,?
Cc1ccc(C(=O)CSc2nnc(-c3ccccc3)o2)cc1,i,i,i,-95,i,i
Clc1ccc(-n2nnnc2-c2ccccc2)cc1,i,i,i,?,i,i
CCOc1cc(CNCCSc2nnnn2C)cc(Cl)c1OCc1ccc(Cl)cc1,?,i,?,nt,i,20µM[quencher]
CCOC(=O)c1c(O)c2c([nH]c1=O)CCCC2,i,i,i,?,i,i
CNS(=O)(=O)c1cccc(C(=O)OCC(=O)Nc2ccc(-c3nc4ccc(C)cc4s3)cc2)c1,i,?,i,nt,i,i
O=C(Nc1ccccc1)Nc1ccc(Br)c(Cl)c1,?,14µM,?,?,i,i
CCc1ccc(NC(=O)Cn2c(=O)c3cccn3c3ccccc32)cc1,i,20µM,?,nt,i,?
CCc1cccc(NC(=O)c2cc(S(=O)(=O)N(C)C)ccc2N2CCCC2)c1,i,i,i,nt,i,i
O=C(Nc1ccc(F)cc1)Nc1csc2ccccc12,nt,i,8.9µM[quencher],nt,i,i
O=C(CCn1c(=O)oc2ccccc21)n1c(=O)oc2ccccc21,?,i,i,i,i,i
O=C1c2cccc3c([N+](=O)[O-])c(O)cc(c23)C(=O)N1Nc1ccccc1,5µM,i,i,nt,i,i
